About 8,800 targets were measured; listed, in parts, are those with a hit and a random draw of the rest. About 0.5% of all pairs of compound and target were hits. Unmarked numbers belong to inactive results.
Assays:
Assay in all cases: log2 fold change, soluble protein after heating vs DMSO (PISA); higher = thermal stabilisation; K562 lysate, 10 uM; active = over 0.2 and 3.5 SD of the protein, either way, in both replicates (recomputed)
nilotinib = compound: Cc1cn(-c2cc(NC(=O)c3ccc(C)c(Nc4nccc(-c5cccnc5)n4)c3)cc(C(F)(F)F)c2)cn1 [nilotinib]
Summary of the method: (§1)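 Dounce homogenisation of K562 pellets in PBS pH 7.4 with 1 mM MgCl2 produced a crude extract, used at 1 mg/mL protein. Exposure to 10 μM compound lasted 30 min, and aliquots were then heated for 3 min across 48°C-58°C, pooled and brought to 0.5% NP-40 at 4°C. The supernatant after 21,000xg for 90 min was quantified by TMTpro 16plex LC-MS/MS with channel sums equalised. Duplicate values are given as log-two fold change in thermal stability relative to solvent controls.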

[1] = compound: Cc1nc(Nc2n[nH]c3c2CN(C(=O)N[C@H](CN(C)C)c2ccccc2)C3(C)C)c2sccc2n1
Summary of the method: as §1

dasatinib = compound: Cc1nc(Nc2ncc(C(=O)Nc3c(C)cccc3Cl)s2)cc(N2CCN(CCO)CC2)n1 [dasatinib]
Summary of the method: as §1

[2] = compound: Cc1ncc(-c2ccnc(Nc3ccc(S(C)(=O)=O)cc3)n2)n1C(C)C
Summary of the method: as §1

[3] = compound: Cn1cc(-c2ccc3c(c2)CCN3C(=O)Cc2cccc(C(F)(F)F)c2)c2c(N)ncnc21
Summary of the method: as §1

quisinostat = compound: Cn1cc(CNCC2CCN(c3ncc(C(=O)NO)cn3)CC2)c2ccccc21 [quisinostat]
Summary of the method: as §1

tipifarnib = compound: Cn1cncc1[C@@](N)(c1ccc(Cl)cc1)c1ccc2c(c1)c(-c1cccc(Cl)c1)cc(=O)n2C [tipifarnib]
Summary of the method: as §1

[4] = compound: NC(=O)Nc1cc(-c2cccc(F)c2)sc1C(=O)N[C@H]1CCCNC1
Summary of the method: as §1

[5] = compound: NC(=O)c1cnc(N[C@@H]2CCCC[C@@H]2N)nc1Nc1cccc(-n2nccn2)c1
Summary of the method: as §1

[6] = compound: NC1(c2ccc(-c3nc4ccn5c(=O)[nH]nc5c4cc3-c3ccccc3)cc2)CCC1
Summary of the method: as §1

[7] = compound: NCC(=O)Nc1ccc(-n2nc(C(F)(F)F)cc2-c2ccc3c(ccc4ccccc43)c2)cc1
Summary of the method: as §1

vorinostat = compound: O=C(CCCCCCC(=O)Nc1ccccc1)NO [vorinostat]
Summary of the method: as §1

silmitasertib = compound: O=C(O)c1ccc2c(c1)nc(Nc1cccc(Cl)c1)c1ccncc12 [silmitasertib]
Summary of the method: as §1

[8] = compound: O=C1NC(=O)C(c2cnc3ccccn23)=C1c1cn2c3c(cc(F)cc13)CN(C(=O)N1CCCCC1)CC2
Summary of the method: as §1

entospletinib = compound: c1cn2cc(-c3ccc4cn[nH]c4c3)nc(Nc3ccc(N4CCOCC4)cc3)c2n1 [entospletinib]
Summary of the method: as §1

Chain of UniProt Q13015 (Q13015 whole entry, looked up): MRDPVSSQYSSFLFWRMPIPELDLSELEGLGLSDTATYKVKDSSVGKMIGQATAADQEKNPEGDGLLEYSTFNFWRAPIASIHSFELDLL
Chain of UniProt Q9Y448 (Q9Y448 whole entry, looked up): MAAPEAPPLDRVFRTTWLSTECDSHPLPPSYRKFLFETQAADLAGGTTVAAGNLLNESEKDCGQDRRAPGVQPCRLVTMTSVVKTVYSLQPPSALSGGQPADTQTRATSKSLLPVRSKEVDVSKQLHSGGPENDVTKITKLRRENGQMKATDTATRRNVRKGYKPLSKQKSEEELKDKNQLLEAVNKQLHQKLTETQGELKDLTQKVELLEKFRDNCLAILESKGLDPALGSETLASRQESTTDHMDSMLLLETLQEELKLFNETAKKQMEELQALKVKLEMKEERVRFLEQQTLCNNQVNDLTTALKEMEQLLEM
Chain of UniProt P40692 (P40692 whole entry, looked up): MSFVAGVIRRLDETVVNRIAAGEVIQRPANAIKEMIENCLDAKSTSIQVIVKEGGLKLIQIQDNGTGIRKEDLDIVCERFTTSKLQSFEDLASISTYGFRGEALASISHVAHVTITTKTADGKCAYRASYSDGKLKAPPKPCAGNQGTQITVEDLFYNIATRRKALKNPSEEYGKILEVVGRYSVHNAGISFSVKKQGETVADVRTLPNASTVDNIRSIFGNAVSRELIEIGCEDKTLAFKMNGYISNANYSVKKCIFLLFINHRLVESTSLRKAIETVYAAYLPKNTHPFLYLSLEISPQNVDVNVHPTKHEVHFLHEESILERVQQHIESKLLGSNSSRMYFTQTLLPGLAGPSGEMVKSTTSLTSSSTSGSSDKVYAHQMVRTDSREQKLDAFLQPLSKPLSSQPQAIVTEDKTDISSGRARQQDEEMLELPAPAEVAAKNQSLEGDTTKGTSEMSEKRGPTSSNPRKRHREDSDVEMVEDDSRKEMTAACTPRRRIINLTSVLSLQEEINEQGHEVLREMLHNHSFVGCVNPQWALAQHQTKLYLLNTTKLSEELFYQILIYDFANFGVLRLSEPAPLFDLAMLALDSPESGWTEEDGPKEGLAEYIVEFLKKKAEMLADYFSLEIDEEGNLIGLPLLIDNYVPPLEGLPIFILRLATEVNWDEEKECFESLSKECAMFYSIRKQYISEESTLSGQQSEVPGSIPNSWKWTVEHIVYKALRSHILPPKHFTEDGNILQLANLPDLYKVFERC
Chain of UniProt Q8N4C8 (Q8N4C8 whole entry, looked up): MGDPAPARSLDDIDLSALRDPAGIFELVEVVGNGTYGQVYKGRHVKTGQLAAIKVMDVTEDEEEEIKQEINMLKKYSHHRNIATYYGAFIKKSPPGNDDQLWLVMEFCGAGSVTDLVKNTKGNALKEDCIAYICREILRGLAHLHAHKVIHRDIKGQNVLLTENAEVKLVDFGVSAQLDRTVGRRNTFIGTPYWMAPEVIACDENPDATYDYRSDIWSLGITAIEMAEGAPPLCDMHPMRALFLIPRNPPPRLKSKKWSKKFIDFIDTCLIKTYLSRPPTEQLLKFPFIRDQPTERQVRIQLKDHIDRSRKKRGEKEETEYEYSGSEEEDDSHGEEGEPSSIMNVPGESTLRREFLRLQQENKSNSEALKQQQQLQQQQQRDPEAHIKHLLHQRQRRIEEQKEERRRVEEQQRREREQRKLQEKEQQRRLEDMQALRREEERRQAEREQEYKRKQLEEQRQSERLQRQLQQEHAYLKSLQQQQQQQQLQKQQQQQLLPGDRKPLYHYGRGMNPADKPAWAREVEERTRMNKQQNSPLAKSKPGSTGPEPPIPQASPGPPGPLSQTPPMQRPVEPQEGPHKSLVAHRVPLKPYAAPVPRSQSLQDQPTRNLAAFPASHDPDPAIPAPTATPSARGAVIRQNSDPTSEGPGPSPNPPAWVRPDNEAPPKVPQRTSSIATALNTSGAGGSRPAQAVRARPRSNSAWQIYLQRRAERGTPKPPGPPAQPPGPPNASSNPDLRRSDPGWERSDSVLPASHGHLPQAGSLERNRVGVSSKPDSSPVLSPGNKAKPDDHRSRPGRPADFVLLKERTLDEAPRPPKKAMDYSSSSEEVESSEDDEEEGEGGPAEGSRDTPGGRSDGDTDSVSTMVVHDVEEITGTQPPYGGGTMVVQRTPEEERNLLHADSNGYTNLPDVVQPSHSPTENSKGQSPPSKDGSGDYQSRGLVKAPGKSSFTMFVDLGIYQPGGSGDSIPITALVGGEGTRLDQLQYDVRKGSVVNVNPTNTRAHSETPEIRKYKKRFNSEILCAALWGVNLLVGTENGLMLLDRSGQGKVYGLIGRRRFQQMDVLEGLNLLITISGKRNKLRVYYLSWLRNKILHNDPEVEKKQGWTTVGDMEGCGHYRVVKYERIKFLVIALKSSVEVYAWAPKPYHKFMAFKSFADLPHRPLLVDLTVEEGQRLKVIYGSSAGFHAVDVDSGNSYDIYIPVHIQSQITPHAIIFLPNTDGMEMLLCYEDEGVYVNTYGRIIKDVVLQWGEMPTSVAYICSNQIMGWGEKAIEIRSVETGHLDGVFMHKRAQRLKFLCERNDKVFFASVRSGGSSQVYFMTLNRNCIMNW
Chain of UniProt Q6ZRQ5 (Q6ZRQ5 whole entry, looked up): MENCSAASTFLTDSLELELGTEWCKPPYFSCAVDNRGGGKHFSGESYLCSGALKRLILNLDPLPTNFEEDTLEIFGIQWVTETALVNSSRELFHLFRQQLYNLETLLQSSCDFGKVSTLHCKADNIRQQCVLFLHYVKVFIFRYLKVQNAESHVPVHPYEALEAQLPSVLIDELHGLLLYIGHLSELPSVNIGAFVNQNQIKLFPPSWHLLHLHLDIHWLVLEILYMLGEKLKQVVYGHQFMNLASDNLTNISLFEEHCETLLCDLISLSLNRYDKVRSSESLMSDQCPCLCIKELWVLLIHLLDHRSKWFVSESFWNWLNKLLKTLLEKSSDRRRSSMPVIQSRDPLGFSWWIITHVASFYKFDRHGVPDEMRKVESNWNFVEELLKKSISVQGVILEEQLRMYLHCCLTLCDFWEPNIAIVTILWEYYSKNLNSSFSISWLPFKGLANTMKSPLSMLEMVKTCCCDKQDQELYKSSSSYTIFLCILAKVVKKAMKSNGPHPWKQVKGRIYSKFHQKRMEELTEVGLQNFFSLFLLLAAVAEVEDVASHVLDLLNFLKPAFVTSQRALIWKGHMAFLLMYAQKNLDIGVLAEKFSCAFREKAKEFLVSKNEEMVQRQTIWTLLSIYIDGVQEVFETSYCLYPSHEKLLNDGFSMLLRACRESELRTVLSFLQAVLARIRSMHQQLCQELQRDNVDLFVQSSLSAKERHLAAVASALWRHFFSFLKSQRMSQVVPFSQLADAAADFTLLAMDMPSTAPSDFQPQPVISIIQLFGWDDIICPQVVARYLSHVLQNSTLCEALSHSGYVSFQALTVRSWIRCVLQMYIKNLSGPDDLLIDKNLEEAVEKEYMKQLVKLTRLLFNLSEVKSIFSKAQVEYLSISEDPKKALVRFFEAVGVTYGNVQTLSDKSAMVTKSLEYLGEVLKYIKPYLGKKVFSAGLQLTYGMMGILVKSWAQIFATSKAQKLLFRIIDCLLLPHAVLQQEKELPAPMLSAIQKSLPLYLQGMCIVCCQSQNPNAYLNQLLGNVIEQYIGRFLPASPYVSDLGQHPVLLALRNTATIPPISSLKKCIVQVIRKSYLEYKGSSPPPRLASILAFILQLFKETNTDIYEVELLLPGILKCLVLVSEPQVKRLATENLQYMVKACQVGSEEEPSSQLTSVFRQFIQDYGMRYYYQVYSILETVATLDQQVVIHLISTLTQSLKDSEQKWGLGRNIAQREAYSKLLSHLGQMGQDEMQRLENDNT
Chain of UniProt P45984 (P45984 whole entry, looked up): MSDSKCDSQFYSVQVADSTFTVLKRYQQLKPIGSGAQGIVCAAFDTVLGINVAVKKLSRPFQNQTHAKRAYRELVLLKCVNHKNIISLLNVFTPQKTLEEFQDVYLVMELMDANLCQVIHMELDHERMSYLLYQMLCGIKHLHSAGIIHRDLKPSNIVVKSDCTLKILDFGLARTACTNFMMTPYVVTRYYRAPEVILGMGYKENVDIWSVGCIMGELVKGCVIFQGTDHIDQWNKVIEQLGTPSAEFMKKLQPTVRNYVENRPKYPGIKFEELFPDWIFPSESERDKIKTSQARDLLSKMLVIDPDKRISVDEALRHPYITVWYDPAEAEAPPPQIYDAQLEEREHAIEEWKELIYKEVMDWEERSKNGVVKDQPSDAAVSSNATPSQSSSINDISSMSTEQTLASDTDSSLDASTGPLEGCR
Chain of UniProt O95777 (O95777 whole entry, looked up): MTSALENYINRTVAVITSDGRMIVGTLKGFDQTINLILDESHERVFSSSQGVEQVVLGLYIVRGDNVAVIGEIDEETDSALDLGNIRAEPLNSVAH
Chain of UniProt Q8N4N3 (Q8N4N3 whole entry, looked up): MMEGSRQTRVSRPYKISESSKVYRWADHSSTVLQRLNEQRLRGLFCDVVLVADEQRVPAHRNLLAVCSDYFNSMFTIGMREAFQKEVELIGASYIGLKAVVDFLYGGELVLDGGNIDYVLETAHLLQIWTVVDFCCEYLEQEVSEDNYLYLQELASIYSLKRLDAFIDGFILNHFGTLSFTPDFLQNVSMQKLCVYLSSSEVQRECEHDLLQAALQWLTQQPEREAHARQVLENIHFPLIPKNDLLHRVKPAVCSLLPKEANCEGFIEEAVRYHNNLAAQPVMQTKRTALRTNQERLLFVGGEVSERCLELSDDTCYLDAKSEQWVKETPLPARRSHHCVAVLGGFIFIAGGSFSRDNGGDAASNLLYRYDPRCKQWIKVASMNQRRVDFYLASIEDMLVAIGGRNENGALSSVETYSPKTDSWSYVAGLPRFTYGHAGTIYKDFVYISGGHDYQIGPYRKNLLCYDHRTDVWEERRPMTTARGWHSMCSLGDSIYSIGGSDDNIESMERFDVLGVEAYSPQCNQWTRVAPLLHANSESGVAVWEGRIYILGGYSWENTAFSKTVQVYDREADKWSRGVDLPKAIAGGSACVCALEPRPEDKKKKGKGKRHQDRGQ

Target | log2 fold change (nilotinib) | log2 fold change [1] | log2 fold change (dasatinib) | log2 fold change [2] | log2 fold change [3] | log2 fold change (quisinostat) | log2 fold change (tipifarnib) | log2 fold change [4] | log2 fold change [5] | log2 fold change [6] | log2 fold change [7] | log2 fold change (vorinostat) | log2 fold change (silmitasertib) | log2 fold change [8] | log2 fold change (entospletinib)
KPNA4 (UniProt O00629) | -0.013 | 0.006 | 0.063 | 0.018 | 0.003 | -0.088 | -0.033 | -0.012 | 0 | -0.058 | 0.006 | 0.047 | 0.024 | 0.02 | 0.021
MLH1 (UniProt P40692) | 0 | 0.014 | -0.007 | 0.03 | 0.031 | -0.043 | 0.005 | 0.061 | 0.067 | -0.046 | 0.04 | -0.312 (active) | 0.025 | 0.005 | 0.022
MAP4 (UniProt E7EVA0) | 0.073 | 0.021 | -0.009 | 0.046 | 0.057 | -0.271 (active) | -0.031 | 0.024 | 0.016 | -0.1 | -0.044 | 0.025 | 0.028 | 0.079 | -0.025
MPI (UniProt P34949) | 0.002 | -0.02 | -0.035 | 0.019 | -0.022 | -0.025 | 0.009 | 0.029 | 0.016 | -0.026 | 0.013 | 0.049 | -0.047 | -0.007 | -0.017
MLLT11 (UniProt Q13015) | 0.068 | 0.03 | -0.015 | -0.051 | -0.06 | -0.029 | -0.204 | 0.107 | 0.011 | 0.055 | 0.08 | 0.104 | -0.203 | -0.016 | 0.034
LRRC40 (UniProt Q9H9A6) | -0.008 | -0.01 | -0.012 | -0.035 | 0.017 | 0.032 | -0.032 | 0.004 | 0.004 | 0.029 | -0.005 | -0.315 (active) | 0.027 | -0.043 | 0.02
KLHL36 (UniProt Q8N4N3) | 0.012 | -0.104 | -0.021 | 0.027 | 0.049 | 0.043 | 0.067 | 0.007 | -0.023 | -0.014 | 0.059 | -0.161 | 0.082 | -0.037 | -0.006
MAPK9 (UniProt P45984) | -0.015 | 0.025 | -0.005 | 0.174 | 0.118 | 0.004 | -0.028 | -0.005 | 0.009 | 0.012 | -0.008 | -0.129 | 0.037 | -0.004 | 0
MAP1S (UniProt Q66K74) | 0.007 | -0.022 | -0.007 | -0.009 | 0.009 | -0.006 | 0.02 | 0.026 | 0 | 0 | 0.006 | -0.242 (active) | -0.004 | -0.025 | 0.01
LSM8 (UniProt O95777) | 0.132 | 0 | 0.012 | 0.045 | 0.004 | -0.043 | 0.048 | -0.02 | -0.035 | 0.033 | -0.052 | 0.063 | -0.011 | 0.009 | 0.028
KIF3C (UniProt O14782) | -0.038 | -0.117 | 0.026 | 0.191 | 0.062 | -0.204 | -0.187 | 0.043 | -0.194 | 0.145 | 1.17 (active) | -0.352 | 0.249 | 0.074 | 0.032
MMS22L (UniProt Q6ZRQ5) | 0.033 | 0 | 0.026 | -0.015 | -0.007 | -0.086 | -0.013 | 0.041 | -0.03 | -0.06 | 0.022 | -0.508 (active) | 0.016 | 0.138 | 0.069
LIMK2 isoform 3 (UniProt P53671) | 0.074 | 0.06 | -0.126 | 0.07 | -0.099 | -0.003 | -0.05 | -0.066 | -0.064 | 0.008 | -0.011 | -0.21 | 0.114 | 0.021 | -0.055
MCMBP isoform 2 (UniProt Q9BTE3) | 0.152 | -0.039 | 0.099 | -0.144 | -0.099 | -0.076 | 0.066 | -0.041 | 0.082 | -0.118 | -0.153 | -0.413 | -0.092 | 0.064 | -0.654
MED16 (UniProt Q9Y2X0) | -0.019 | 0.01 | -0.026 | 0.023 | -0.016 | -0.01 | 0.008 | -0.013 | 0.023 | -0.047 | -0.005 | -0.354 (active) | 0.052 | -0.022 | 0.016
MINK1 (UniProt Q8N4C8) | -0.227 | -0.206 | -0.077 | 0.199 | -0.016 | -0.062 | 0.289 | 0.782 (active) | -0.023 | 0.02 | -0.02 | -0.205 | -0.109 | 0.043 | 0.182
LUZP1 (UniProt Q86V48) | 0.013 | -0.046 | -0.004 | -0.02 | 0.062 | -0.03 | -0.005 | 0.109 | 0.01 | 0.027 | 0.094 | -0.248 (active) | 0.129 | 0.022 | -0.03
MARK1 (UniProt Q9P0L2) | 0.035 | -0.113 | -0.123 | -0.019 | 0.003 | 0.092 | 0.023 | -0.083 | -0.03 | -0.072 | 0.017 | -0.225 | 0.485 (active) | -0.059 | 0.049
KNSTRN (UniProt Q9Y448) | 0.012 | 0.03 | -0.048 | -0.071 | -0.005 | 0.165 | 0.033 | -0.02 | -0.002 | -0.01 | -0.018 | -0.054 | 0 | 0.057 | 0.02
MCU (UniProt Q8NE86) | -0.044 | 0.012 | -0.065 | 0.072 | 0.006 | -0.054 | -0.096 | 0.011 | 0.025 | -0.085 | -0.037 | 0.04 | 0 | -0.072 | -0.016
MAP2K2 (UniProt P36507) | -0.03 | 0.205 | 0.445 (active) | 0.065 | -0.031 | 0 | -0.006 | 0.495 (active) | 0.033 | -0.002 | -0.031 | -0.088 | 0.099 | 0.032 | 0.04

From the supplement of paper PMC10849652
